Experimental data: the supplement of paper PMC10849652
Targets with a hit are over-represented here; the source holds about 7,900 in all. About 0.6% of all pairs of compound and target were hits. Values without a mark were called inactive.

Tests used:
Assay in all cases: log2 fold change, soluble protein after heating vs DMSO (PISA); higher = thermal stabilisation; K562 cells, 10 uM, 30 min; active = over 0.2 and 3.5 SD of the protein, either way, in both replicates (recomputed)
erlotinib = compound: C#Cc1cccc(Nc2ncnc3cc(OCCOC)c(OCCOC)cc23)c1 [erlotinib]
Summary of the method: (§1)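 For each measurement, 10 μM compound was applied for 30 min to K562 cells at 2×10^6 cells/mL. Aliquots were heated for 3 min across 48°C-58°C, pooled, and extracted in PBS with 0.5% NP-40 at 4°C; the supernatant after 21,000xg for 90 min was soluble protein. This was quantified by TMTpro 16plex LC-MS/MS with channel sums equalised, and thermal stability was reported relative to control samples from duplicates, on a log2 fold-change scale.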

[1] = compound: C/C(=N\NC(=O)C1=CC(=CC=C1)S(=O)(=O)N2CCOCC2)/C3=C(C=CC(=C3)Cl)O
Summary of the method: as §1

[2] = compound: C1=CC(=C(C=C1Cl)C2=NC3=NC=CN=C3C(=N2)NC4=CC=NC=C4)F
Summary of the method: as §1

[3] = compound: C1=CC(=CC=C1C2=NC3=C(N2)C=C(C=C3)C(=O)N)OC4=CC=C(C=C4)Cl
Summary of the method: as §1

[4] = compound: C1=CC2=C(C=CC(=C2)/C=C\3/C(=O)NC(=NCC4=CC=CS4)S3)N=C1
Summary of the method: as §1

[5] = compound: C1=CC2=NC=CN=C2C=C1/C=C/3\C(=O)NC(=O)S3
Summary of the method: as §1

[6] = compound: C1=CC=C(C=C1)C2=NC(=C(N2)C3=CC=NC=C3)C4=CC(=C(C=C4)Cl)O
Summary of the method: as §1

[7] = compound: C1=CC=C2C(=C1)C3=NNC4=CC=CC(=C43)C2=O
Summary of the method: as §1

[8] = compound: C1CCN(C1)C(=O)NC2=CC=CC(=C2)NC3=NC=C(C(=N3)NCCC4=CN=CN4)Br
Summary of the method: as §1

[9] = compound: C1CN(CCC1(CC2=CC=C(C=C2)Cl)N)C3=NC=NC4=C3C=CN4
Summary of the method: as §1

Sequence of UniProt O43524 (O43524 whole entry, looked up): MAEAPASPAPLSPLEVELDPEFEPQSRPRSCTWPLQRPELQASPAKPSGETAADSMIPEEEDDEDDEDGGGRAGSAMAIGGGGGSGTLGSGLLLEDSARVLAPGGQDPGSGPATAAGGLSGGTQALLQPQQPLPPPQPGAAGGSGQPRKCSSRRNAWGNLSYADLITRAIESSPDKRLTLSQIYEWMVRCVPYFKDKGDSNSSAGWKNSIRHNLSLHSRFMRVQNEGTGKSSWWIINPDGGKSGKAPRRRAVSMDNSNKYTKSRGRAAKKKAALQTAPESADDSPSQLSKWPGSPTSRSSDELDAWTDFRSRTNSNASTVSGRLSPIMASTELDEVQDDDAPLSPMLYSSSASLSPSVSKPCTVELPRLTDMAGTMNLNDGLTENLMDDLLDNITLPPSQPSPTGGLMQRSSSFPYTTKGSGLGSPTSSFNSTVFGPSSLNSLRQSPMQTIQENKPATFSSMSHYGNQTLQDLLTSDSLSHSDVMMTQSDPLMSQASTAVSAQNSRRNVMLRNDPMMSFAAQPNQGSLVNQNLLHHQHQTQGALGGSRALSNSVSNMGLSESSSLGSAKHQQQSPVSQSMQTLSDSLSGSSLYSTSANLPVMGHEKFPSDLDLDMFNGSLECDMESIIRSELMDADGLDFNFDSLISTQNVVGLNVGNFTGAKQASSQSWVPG
Sequence of UniProt P31943 (P31943 whole entry, looked up): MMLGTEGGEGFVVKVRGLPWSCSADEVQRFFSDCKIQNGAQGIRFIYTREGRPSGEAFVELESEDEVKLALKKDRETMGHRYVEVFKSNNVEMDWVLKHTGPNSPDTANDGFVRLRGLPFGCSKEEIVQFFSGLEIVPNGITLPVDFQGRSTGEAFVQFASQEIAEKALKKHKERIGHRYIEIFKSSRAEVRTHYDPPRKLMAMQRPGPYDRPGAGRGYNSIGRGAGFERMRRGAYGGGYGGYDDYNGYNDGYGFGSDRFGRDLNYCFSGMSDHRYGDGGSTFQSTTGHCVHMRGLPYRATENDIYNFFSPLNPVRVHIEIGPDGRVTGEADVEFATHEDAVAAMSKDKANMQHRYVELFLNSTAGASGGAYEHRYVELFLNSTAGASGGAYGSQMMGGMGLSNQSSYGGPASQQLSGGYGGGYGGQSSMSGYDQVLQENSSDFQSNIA
Sequence of UniProt A6NDN3 (A6NDN3 whole entry, looked up): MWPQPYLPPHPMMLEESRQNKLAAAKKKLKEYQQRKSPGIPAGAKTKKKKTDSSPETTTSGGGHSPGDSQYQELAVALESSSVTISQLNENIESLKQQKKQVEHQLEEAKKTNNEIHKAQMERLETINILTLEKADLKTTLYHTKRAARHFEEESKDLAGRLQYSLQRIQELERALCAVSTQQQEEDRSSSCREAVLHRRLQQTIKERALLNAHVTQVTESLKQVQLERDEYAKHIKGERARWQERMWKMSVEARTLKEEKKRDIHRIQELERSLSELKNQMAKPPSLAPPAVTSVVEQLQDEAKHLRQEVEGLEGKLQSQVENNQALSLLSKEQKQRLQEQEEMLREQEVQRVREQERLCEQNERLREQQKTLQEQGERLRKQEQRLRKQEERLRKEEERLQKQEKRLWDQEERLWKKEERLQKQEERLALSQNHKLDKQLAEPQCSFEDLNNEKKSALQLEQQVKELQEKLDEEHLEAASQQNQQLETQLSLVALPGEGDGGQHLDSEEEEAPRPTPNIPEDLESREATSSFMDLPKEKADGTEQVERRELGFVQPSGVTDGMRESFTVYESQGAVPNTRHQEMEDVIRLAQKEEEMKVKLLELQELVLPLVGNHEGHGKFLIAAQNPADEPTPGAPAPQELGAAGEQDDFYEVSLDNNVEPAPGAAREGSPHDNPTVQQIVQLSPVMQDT
Sequence of UniProt Q5SSJ5 (Q5SSJ5 whole entry, looked up): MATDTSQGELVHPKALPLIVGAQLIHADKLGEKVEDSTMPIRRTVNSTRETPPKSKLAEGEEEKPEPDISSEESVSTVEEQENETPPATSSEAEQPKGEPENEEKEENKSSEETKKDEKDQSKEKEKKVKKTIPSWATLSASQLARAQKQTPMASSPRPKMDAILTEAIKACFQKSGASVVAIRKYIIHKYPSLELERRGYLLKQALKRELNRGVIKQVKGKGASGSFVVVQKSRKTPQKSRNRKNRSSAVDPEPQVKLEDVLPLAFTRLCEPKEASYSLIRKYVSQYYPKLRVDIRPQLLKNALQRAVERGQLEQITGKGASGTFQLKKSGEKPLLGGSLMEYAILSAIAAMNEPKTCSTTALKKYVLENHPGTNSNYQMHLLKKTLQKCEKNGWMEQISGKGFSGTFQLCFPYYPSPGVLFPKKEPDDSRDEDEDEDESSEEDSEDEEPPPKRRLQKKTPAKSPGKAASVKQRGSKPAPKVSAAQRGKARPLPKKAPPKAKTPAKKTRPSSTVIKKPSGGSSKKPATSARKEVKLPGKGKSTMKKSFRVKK
Sequence of UniProt Q92664 (Q92664 whole entry, looked up): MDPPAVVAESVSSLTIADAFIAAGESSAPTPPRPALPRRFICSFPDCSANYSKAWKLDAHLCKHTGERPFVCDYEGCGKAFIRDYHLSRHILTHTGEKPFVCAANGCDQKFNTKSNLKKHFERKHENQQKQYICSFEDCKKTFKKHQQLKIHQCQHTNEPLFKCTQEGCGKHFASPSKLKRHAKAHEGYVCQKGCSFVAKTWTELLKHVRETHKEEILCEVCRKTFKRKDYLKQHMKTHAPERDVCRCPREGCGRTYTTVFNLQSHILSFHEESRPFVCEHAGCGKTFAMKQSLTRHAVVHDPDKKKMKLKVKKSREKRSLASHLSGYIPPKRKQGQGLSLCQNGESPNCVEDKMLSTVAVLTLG
Sequence of UniProt P50213 (P50213 whole entry, looked up): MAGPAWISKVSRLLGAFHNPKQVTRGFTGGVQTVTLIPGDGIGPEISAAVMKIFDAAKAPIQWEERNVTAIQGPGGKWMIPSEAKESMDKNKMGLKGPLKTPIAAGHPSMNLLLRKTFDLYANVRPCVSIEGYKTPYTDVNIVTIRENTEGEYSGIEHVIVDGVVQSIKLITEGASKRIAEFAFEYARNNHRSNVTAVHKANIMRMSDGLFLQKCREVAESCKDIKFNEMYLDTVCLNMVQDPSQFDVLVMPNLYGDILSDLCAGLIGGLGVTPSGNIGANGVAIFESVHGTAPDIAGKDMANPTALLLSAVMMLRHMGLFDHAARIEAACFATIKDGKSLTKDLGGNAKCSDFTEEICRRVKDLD
Sequence of UniProt Q9Y3D6 (Q9Y3D6 whole entry, looked up): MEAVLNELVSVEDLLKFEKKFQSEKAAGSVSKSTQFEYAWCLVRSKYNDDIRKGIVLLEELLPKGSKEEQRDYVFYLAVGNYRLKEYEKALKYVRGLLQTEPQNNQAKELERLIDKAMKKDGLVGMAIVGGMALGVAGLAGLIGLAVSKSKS
Sequence of UniProt Q9Y248 (Q9Y248 whole entry, looked up): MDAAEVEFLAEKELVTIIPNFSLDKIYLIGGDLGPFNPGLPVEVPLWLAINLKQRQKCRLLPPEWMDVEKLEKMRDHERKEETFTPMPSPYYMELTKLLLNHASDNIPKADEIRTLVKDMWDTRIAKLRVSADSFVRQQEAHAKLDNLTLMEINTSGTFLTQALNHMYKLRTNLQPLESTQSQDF
Sequence of UniProt Q9UK97 (Q9UK97 whole entry, looked up): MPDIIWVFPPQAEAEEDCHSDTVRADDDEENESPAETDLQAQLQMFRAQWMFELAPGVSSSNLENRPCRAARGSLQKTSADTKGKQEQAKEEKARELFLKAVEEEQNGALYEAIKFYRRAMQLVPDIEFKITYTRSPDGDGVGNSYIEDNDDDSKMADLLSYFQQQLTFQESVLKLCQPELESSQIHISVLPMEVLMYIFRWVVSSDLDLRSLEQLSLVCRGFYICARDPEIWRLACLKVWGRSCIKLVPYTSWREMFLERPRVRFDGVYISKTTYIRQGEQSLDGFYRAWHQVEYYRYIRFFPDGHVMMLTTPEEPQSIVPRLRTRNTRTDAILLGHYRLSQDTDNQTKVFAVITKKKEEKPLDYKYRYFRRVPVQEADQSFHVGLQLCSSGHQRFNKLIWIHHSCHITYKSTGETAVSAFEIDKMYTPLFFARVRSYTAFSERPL
Sequence of UniProt O14893 (O14893 whole entry, looked up): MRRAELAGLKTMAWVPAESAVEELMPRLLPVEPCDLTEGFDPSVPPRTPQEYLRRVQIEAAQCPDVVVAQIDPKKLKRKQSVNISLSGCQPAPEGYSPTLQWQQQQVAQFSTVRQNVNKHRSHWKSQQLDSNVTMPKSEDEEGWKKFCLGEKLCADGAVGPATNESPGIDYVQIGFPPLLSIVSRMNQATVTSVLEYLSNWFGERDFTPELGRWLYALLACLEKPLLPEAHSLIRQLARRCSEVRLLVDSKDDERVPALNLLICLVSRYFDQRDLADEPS
Sequence of UniProt Q8N4A0 (Q8N4A0 whole entry, looked up): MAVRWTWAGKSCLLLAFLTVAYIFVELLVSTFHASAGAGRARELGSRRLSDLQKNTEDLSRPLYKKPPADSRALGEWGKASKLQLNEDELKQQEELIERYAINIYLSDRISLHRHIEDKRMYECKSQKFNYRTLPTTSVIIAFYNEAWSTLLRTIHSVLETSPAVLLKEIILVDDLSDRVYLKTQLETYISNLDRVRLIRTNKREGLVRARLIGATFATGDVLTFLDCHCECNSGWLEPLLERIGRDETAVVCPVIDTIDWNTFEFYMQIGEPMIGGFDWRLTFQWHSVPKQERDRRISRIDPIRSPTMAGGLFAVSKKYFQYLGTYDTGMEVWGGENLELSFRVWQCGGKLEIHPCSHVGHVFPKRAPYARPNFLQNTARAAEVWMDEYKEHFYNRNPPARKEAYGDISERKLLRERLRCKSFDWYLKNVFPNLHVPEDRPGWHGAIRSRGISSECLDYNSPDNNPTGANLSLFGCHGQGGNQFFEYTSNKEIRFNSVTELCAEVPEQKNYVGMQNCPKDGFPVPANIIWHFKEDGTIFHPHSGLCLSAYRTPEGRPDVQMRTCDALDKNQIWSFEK
Sequence of UniProt P36969 (P36969 whole entry, looked up): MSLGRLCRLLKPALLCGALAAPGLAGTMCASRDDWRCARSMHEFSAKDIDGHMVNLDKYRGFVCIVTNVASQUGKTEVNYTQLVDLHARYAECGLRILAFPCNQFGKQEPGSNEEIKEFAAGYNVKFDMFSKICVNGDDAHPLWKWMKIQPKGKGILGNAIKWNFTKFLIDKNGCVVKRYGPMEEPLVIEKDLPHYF

| Target | log2 fold change (erlotinib) | log2 fold change [1] | log2 fold change [2] | log2 fold change [3] | log2 fold change [4] | log2 fold change [5] | log2 fold change [6] | log2 fold change [7] | log2 fold change [8] | log2 fold change [9] |
| --- | --- | --- | --- | --- | --- | --- | --- | --- | --- | --- |
| GATA1 (UniProt P15976) | 0.05 | 0.024 | -0.021 | -0.015 | 0.032 | 0.028 | -0.021 | -0.083 | 0.031 | -0.004 |
| HIST2H3A (UniProt Q71DI3) | 0.113 | -0.114 | -0.305 | -0.028 | 0.011 | 0.221 | 0.047 | -0.004 | 0.287 | -0.378 |
| HBA1 (UniProt P69905) | -0.058 | 0.048 | 0.215 | 0.063 | 0.104 | 0.023 | 0.123 | -0.026 | -0.105 | 0.031 |
| HNRNPH1 (UniProt P31943) | 0.043 | 0.102 | -0.04 | 0.004 | -0.035 | -0.012 | -0.016 | 0.007 | -0.1 | -0.023 |
| GMEB1 (UniProt Q9Y692) | 0.106 | 0.071 | 0.012 | -0.005 | -0.006 | 0.009 | -0.027 | -0.089 | 0.004 | 0.036 |
| FBXO42 (UniProt Q6P3S6) | 0.026 | -0.006 | -0.002 | 0.025 | 0.025 | 0.055 | 0.051 | -0.006 | -0.05 | -0.024 |
| GLUD1 (UniProt P00367) | 0.068 | -0.009 | 0.051 | 0.026 | 0.039 | -0.018 | -0.033 | 0 | 0.05 | -0.027 |
| HSPA8 (UniProt P11142) | -0.016 | -0.031 | 0.01 | -0.014 | 0 | 0 | -0.003 | -0.088 | 0.009 | 0.017 |
| HRAS (UniProt P01112) | 0.029 | 0.034 | 0.069 | 0.146 | -0.356 | -0.244 | 0.138 | -0.168 | -0.08 | 0.048 |
| GUK1 isoform 2 (UniProt Q16774) | 0.009 | 0.289 | 0.092 | 0 | 0.004 | 0 | -0.02 | 0.021 | -0.03 | 0.066 |
| FNTA (UniProt P49354) | 0.245 | -0.033 | 0.116 | -0.017 | 0.075 | -0.009 | 0.051 | -0.034 | 0.065 | 0.106 |
| HDHD2 (UniProt Q9H0R4) | 0.029 | 0 | 0.133 | 0.009 | 0.013 | 0.046 | -0.015 | -0.018 | -0.009 | 0.037 |
| HP1BP3 (UniProt Q5SSJ5) | 0.071 | -0.035 | -0.04 | 0.028 | 0.069 | 0.064 | -0.013 | -0.044 | 0.027 | -0.155 |
| HIC2 (UniProt Q96JB3) | 0.128 | 0 | -0.17 | 0.028 | -0.159 | -0.08 | 0.012 | -0.266 | -0.023 | -0.09 |
| GALNT11 (UniProt Q8NCW6) | 0.088 | -0.019 | 0.033 | -0.009 | 0.122 | 0.118 | -0.034 | 0.043 | -0.025 | 0.014 |
| GALNT4 (UniProt Q8N4A0) | 0.077 | 0.062 | 0.075 | 0.026 | 0.086 | 0.044 | -0.012 | 0.008 | 0.006 | 0.005 |
| FIS1 (UniProt Q9Y3D6) | 0.013 | 0.066 | 0.015 | 0.01 | -0.034 | 0.024 | -0.025 | 0.02 | -0.06 | 0.09 |
| GPX4 (UniProt P36969) | -0.021 | 0.035 | -0.012 | 0.057 | -0.007 | 0.006 | 0.142 | -0.063 | -0.036 | 0.058 |
| FLNA (UniProt P21333) | 0.022 | 0.072 | -0.002 | -0.032 | -0.022 | 0.005 | 0.013 | -0.017 | -0.018 | -0.133 |
| FMR1 (UniProt Q06787) | -0.301 |  |  | 0.154 |  |  | -0.121 |  |  |  |
| GOPC (UniProt Q9HD26) | 0.016 | 0.051 | -0.284 | -0.178 | -0.027 | -0.147 | -0.008 | 0.265 | -0.036 | 0.06 |
| FOXO3 (UniProt O43524) | 0.026 | -0.007 | -0.025 | -0.079 | 0.027 |  | -0.035 | 0.038 | -0.224 | -0.283 |
| GPS2 (UniProt Q13227) | -0.124 |  | 0.066 | -0.046 |  | 0.05 | -0.046 |  | 0.262 | 0.029 |
| HNRNPUL1 (UniProt M0R247) | -0.032 | -0.317 |  | -0.513 | 0.545 |  |  | -0.419 | 0.471 | 0.051 |
| FUNDC1 (UniProt Q8IVP5) |  |  |  |  |  | 0.597 (active) |  |  |  |  |
| H3-3A (UniProt P84243) | 0.085 |  |  | -0.035 |  | -0.1 |  |  | 0.049 | -0.218 |
| FCHO1 (UniProt O14526) | 0.065 | 0.104 | -0.032 | -0.011 | 0.07 |  | -0.144 | -0.061 | -0.005 | -0.029 |

| Target | log2 fold change (erlotinib) | log2 fold change [1] | log2 fold change [2] | log2 fold change [3] | log2 fold change [4] | log2 fold change [5] | log2 fold change [6] | log2 fold change [7] | log2 fold change [8] | log2 fold change [9] |
| --- | --- | --- | --- | --- | --- | --- | --- | --- | --- | --- |
| GBA2 (UniProt Q9HCG7) | 0.063 | 0.095 | 0.04 | 0.01 | 0.033 | -0.023 |  | 0.028 | 0.034 | 0.104 |
| GOLGA8R (UniProt I6L899) | 0.377 | -0.394 |  | -0.019 | 0.078 | -0.008 | 0.058 | -0.049 | -0.097 | 0.302 |
| FCF1 (UniProt Q9Y324) |  |  | -0.392 |  |  |  | -0.075 |  | 0.034 | -0.138 |
| FAT2 (UniProt Q9NYQ8) | 0.115 |  | 0.26 | -0.098 |  | 0.096 | 0 |  | -0.166 | 0.186 |
| GNL3 (UniProt Q9BVP2) |  | -0.562 (active) | 0.165 |  | 0.149 | -0.054 |  | 0.053 | -0.048 | 0.142 |
| IDH3A isoform 2 (UniProt P50213) | 0.132 | -0.572 (active) |  | -0.084 | 0.135 | -0.017 |  | 0.039 | -0.052 | 0.164 |
| IGF2 isoform 3 (UniProt P01344) | -0.098 |  |  | 0.028 |  |  |  |  |  |  |
| HSPA2 (UniProt P54652) | 0.623 | -0.047 |  | -0.182 | 0.022 | 0.058 | -0.095 | 0.192 |  |  |
| HDAC10 (UniProt Q969S8) | 0.065 | -0.067 |  | 0.038 | -0.277 | 0.066 | 0.045 | -0.072 | -0.729 (active) | 0.333 |
| HEATR3 (UniProt Q7Z4Q2) | -0.002 |  | -0.013 | 0.013 |  | -0.044 | 0.062 |  | -0.113 | 0.032 |
| GEMIN2 (UniProt O14893) |  | -0.086 | -0.428 (active) |  | 0.057 | -0.013 | -0.069 | -0.042 |  |  |
| GOLGA6B (UniProt A6NDN3) | -0.069 |  | -0.054 | 0.116 |  | 0.036 |  |  |  |  |
| FIZ1 (UniProt Q96SL8) |  |  | -0.272 |  |  |  |  |  |  |  |
| GAB2 (UniProt Q9UQC2) | -0.035 | 0.149 | -0.033 | 0.231 | -0.04 |  | -0.294 | -0.196 | -0.29 | 0.012 |
| GTF3A (UniProt Q92664) | -0.048 | -0.117 | 0.095 | 0.116 | 0.157 | 0.004 |  | -0.115 | -0.019 | 0.174 |
| HNRNPK isoform 3 (UniProt P61978) | 0.101 |  | -0.102 | -0.032 |  | 0.06 | -0.024 |  | -0.027 | -0.052 |
| GAK (UniProt O14976) | 0.64 | -0.78 | -0.133 | -0.821 | 0.527 |  | 0.639 | 0.955 | 1.08 | -0.265 |
| HSPA8 (UniProt E9PN89) | 0.051 | -0.193 | -0.191 | -0.061 | 0.358 | 0.06 |  | -0.133 | 0.267 | -0.027 |
| GINS2 (UniProt Q9Y248) | 0.076 |  | 0.083 | -0.045 |  | -0.008 | 0.203 |  | -0.089 | -0.034 |
| FBXO9 (UniProt Q9UK97) | -0.017 |  |  | 0.137 |  | -0.022 | 0.03 |  | -0.098 | -0.037 |
| FRA10AC1 isoform 3 (UniProt Q70Z53) | -0.02 | 0.053 | -0.059 | -0.12 | -0.305 | 0.033 |  | -0.154 | -0.067 | 0.126 |
| GSE1 (UniProt Q14687) |  |  |  |  |  | -0.269 | -0.048 |  |  |  |
| GREB1 (UniProt Q4ZG55) | 0.218 | -0.751 (active) | 0 | -0.132 | 0.092 |  |  | -0.044 | -0.06 | 0.291 |
| HBZ, A0A494C057 | 0.141 |  |  | -0.062 |  | -0.055 |  |  |  |  |
| GPNMB (UniProt Q14956) | 0.286 |  | -0.281 | -0.046 |  |  |  |  |  |  |
| FAT1 (UniProt Q14517) | -0.06 |  | -0.062 | 0.161 |  | -0.08 | 0.045 |  | -0.123 | 0.066 |
| FGG (UniProt P02679) |  |  |  |  |  |  | -0.05 |  |  |  |
